# Results: PubChem BioAssay (Tox21)
# A number with no mark means an inactive call. Inconclusive results are not listed. Entries that show only a call come without a potency. Active and inactive are the calls of the source. Unless noted, calls come from the whole dose curve; as a rule, active = well fitted curve in the direction sought with a large enough effect in the repeat runs; inconclusive = weak or mixed curves; inactive = no such curve, though single readings can be large; an effect the other way counts as inactive or inconclusive.
# Key:
# [1] = qHTS RealTime-Glo MT Cell Viability Assay in HepG2 cells - 32 hour (AID 1224877); note: nearly all actives have a fitted effect of over 55% in size
# Procedure, shortened: (§1)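 HepG2 suspension premixed with RealTime-Glo reagents is plated at 600 cells per well and left 5 h at 37 C/5% CO2. Compounds in DMSO then go in, and bioluminescence reflecting viable cell number is recorded over 40 h.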
# [2] = A CellTox Green Cytotoxicity Assay to monitor cytotoxicity in HepG2 cells - 24 hour (AID 1224878); note: nearly all actives have a fitted effect of over 45% in size
# Procedure, shortened: (§2)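 Fluorescent DNA-binding dye, 600 HepG2 cells/well, 5 h preincubation then compound in DMSO; same plates read at 0–40 h, 37 C.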
# [3] = A CellTox Green Cytotoxicity Assay to monitor cytotoxicity in HepG2 cells - 40 hour (AID 1224879); note: nearly all actives have a fitted effect of over 40% in size
# Procedure, shortened: as §2
# [4] = qHTS RealTime-Glo MT Cell Viability Assay in HEK293 cells - 0 hour (AID 1224880); note: top concentration of the series differs between compounds; nearly all actives have a fitted effect of over 45% in size
# Procedure, shortened: (§3)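 Measured as luminescence from the same continuously cultured HEK293 wells at successive time points (0, 8, 16, 24, 32, 40 h) after compound addition. Reagent present from seeding; dosing at 5 h; incubation 37 C.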
# [5] = A CellTox Green Cytotoxicity Assay to monitor cytotoxicity in HEK293 cells - 32 hour (AID 1224881); note: nearly all actives have a fitted effect of over 40% in size
# Procedure, shortened: (§4)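 Homogeneous no-lysis format: HEK293 cell suspension mixed with CellTox Green reagent, seeded, incubated 5 h at 37 C/5% CO2, then dosed by pintool with compound in DMSO.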
# [6] = A CellTox Green Cytotoxicity Assay to monitor cytotoxicity in HepG2 cells - 32 hour (AID 1224883); note: nearly all actives have a fitted effect of over 50% in size
# Procedure, shortened: as §2
# [7] = A CellTox Green Cytotoxicity Assay to monitor cytotoxicity in HEK293 cells - 8 hour (AID 1224884); note: nearly all actives have a fitted effect of over 35% in size; note: potency is the fitted concentration of half-maximal effect
# Procedure, shortened: as §4
# [8] = qHTS RealTime-Glo MT Cell Viability Assay in HepG2 cells - 16 hour (AID 1224885); note: nearly all actives have a fitted effect of over 50% in size
# Procedure, shortened: as §1
# [9] = qHTS RealTime-Glo MT Cell Viability Assay in HEK293 cells - 24 hour (AID 1224886); note: nearly all actives have a fitted effect of over 50% in size; note: potency is the fitted concentration of half-maximal effect
# Procedure, shortened: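 Reads taken at 0, 8, 16, 24, 32 and 40 h from the same wells. HEK293 cells (600/well) carried RealTime-Glo reagents from seeding, with compound added after a 5 h settle at 37 C.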
# [10] = qHTS RealTime-Glo MT Cell Viability Assay in HEK293 cells - 8 hour (AID 1224887); note: nearly all actives have a fitted effect of over 50% in size; note: potency is the fitted concentration of half-maximal effect
# Procedure, shortened: as §3
# [11] = A CellTox Green Cytotoxicity Assay to monitor cytotoxicity in HEK293 cells - 16 hour (AID 1224888); note: nearly all actives have a fitted effect of over 35% in size
# Procedure, shortened: as §4
# [12] = qHTS RealTime-Glo MT Cell Viability Assay in HepG2 cells - 0 hour (AID 1224889); note: nearly all actives have a fitted effect of over 50% in size
# Procedure, shortened: as §1
# [13] = A CellTox Green Cytotoxicity Assay to monitor cytotoxicity in HepG2 cells - 8 hour (AID 1224890); note: nearly all actives have a fitted effect of over 45% in size
# Procedure, shortened: as §2
# [14] = qHTS assay to identify small molecule antagonists of the estrogen receptor alpha (ER-alpha) signaling pathway using the BG1 cell line in the presence of 0.1 nM 17-beta-estradiol - cell viability counter screen (AID 1259241); note: nearly all actives have a fitted effect of over 40% in size
# Procedure, shortened: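 Live-cell protease activity (CellTiter-Fluor fluorescence, 30 min) was read in the same wells after VM7Luc4E2 cells had been exposed to compounds with 0.1 nM 17beta-estradiol for 22 hr at 37C.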
# [15] = qHTS assay to identify small molecule antagonists of the androgen receptor (AR) signaling pathway using the MDA cell line in the presence of 0.5 nM R1881 - cell viability counter screen (AID 1259242); note: nearly all actives have a fitted effect of over 45% in size
# Procedure, shortened: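 Human breast carcinoma MDA-kb2 cells, cultured without CO2, receive compounds alongside 0.5 nM (final) R1881 agonist. After 16 hr at 37C, viability is taken as live-cell protease signal.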
# [16] = molecular target: Estrogen receptor (Homo sapiens) (UniProt P03372); assay: qHTS assay to identify small molecule antagonists of the estrogen receptor alpha (ER-alpha) signaling pathway using the BG1 cell line in the presence of 0.1 nM 17-beta-estradiol (AID 1259244); note: nearly all actives have a fitted effect of over 50% in size; note: potency is the fitted concentration of half-maximal effect
# Procedure, shortened: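 Seeding of stripped-serum-adapted VM7Luc4E2 cells, 24 h attachment, compound transfer, then 0.1 nM final 17beta-estradiol; after 22 h incubation, ONE-Glo reagent and luminescence reading.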
# [17] = qHTS assay to identify small molecule phospholipidosis (PLD) inducers (AID 1259344; active = well fitted curve in the direction sought with a large enough effect; an effect the other way counts as inactive or inconclusive)
# Procedure, shortened: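 Read-out is LipidTOX Red fluorescence (ex 595/em 615) imaged in HepG2 cells after 24 h compound exposure at 37 C, with Hoechst nuclear counterstain (ex 352/em 461) allowing per-cell normalisation.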
# [18] = qHTS assay to identify small molecule HDAC inhibitors (AID 1259364)
# Procedure, shortened: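 After a 2 hr compound incubation (37C, 5% CO2), HCT-116 cells seeded at 1,500/well the day before received HDAC-Glo reagent; signal read as luminescence after 30 min at room temperature.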
# [19] = qHTS assay to identify small molecule HDAC inhibitors - cell viability counter screen (AID 1259365)
# Procedure, shortened: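 HCT-116 (wild type), 1,500 cells/well, overnight 37C/5% CO2; compound in DMSO 2hr; CellTiter-Glo 30min RT; luminescence read.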
# [20] = A CellTox Green Cytotoxicity Assay to monitor cytotoxicity in HepG2 cells - 0 hour (AID 1224882); note: nearly all actives have a fitted effect of over 35% in size
# Procedure, shortened: as §2
# Sequence of Estrogen receptor (Homo sapiens) (P03372 whole entry, looked up): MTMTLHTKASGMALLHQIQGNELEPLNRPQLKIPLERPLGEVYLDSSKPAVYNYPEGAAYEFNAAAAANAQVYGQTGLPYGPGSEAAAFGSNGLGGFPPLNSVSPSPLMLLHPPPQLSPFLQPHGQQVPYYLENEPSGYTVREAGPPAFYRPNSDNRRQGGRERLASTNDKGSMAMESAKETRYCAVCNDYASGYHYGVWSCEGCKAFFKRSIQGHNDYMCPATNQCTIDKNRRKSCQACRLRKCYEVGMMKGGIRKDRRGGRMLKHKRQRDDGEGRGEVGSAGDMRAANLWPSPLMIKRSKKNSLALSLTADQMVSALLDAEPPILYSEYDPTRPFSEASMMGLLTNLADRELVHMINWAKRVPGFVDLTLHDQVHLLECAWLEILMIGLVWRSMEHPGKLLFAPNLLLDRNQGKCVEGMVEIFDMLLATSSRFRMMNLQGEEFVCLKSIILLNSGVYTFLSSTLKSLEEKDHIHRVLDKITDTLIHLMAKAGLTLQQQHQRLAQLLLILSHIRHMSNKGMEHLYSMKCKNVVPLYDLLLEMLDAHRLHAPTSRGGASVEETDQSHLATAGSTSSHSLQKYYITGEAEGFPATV
Structure (SMILES),outcome [1],Potency [2],Potency [3],outcome [4],Potency [5],Potency [6],Potency [7],outcome [8],Potency [9],Potency [10],Potency [11],Potency [12],Potency [13],Potency [14],Potency [15],Potency [16],outcome [17],Potency [18],outcome [19],Potency [20]
NC(=O)C1(N2CCCCC2)CCN(CCCC(=O)c2ccc(F)cc2)CC1,inactive,inactive,inactive,inactive,inactive,inactive,inactive,inactive,inactive,inactive,inactive,inactive,inactive,inactive,inactive,inactive,inactive,inactive,inactive,–
CCCCCCCCCCCCC,inactive,inactive,inactive,inactive,inactive,–,inactive,inactive,inactive,inactive,inactive,inactive,inactive,inactive,inactive,inactive,–,inactive,inactive,inactive
CC(=O)OC(C)c1ccccc1 (stereo unspecified),inactive,inactive,inactive,inactive,inactive,–,inactive,inactive,inactive,inactive,inactive,inactive,inactive,inactive,inactive,inactive,–,–,inactive,inactive
CN(C1CCCCC1)S(=O)(=O)c1ccccc1N,inactive,inactive,inactive,inactive,inactive,inactive,–,inactive,–,inactive,inactive,inactive,inactive,inactive,inactive,–,–,inactive,inactive,inactive
c1ccc(CNc2ncnc3nc[nH]c23)cc1,inactive,inactive,inactive,inactive,inactive,–,inactive,inactive,–,–,inactive,inactive,inactive,inactive,inactive,–,–,–,inactive,inactive
Cc1nc2n(c(=O)c1CCN1CCC(C(=O)c3ccc(F)cc3)CC1)CCS2,inactive,inactive,inactive,inactive,inactive,–,inactive,inactive,5.35 µM (active),6.74 µM (active),inactive,–,inactive,inactive,inactive,23.7 µM (active),–,inactive,inactive,inactive
C=CCOCC(O)CCl (stereo unspecified),inactive,inactive,inactive,inactive,inactive,–,inactive,inactive,inactive,inactive,inactive,inactive,inactive,inactive,inactive,inactive,–,inactive,inactive,inactive
C1=C\CC/C=C\CC/1,inactive,inactive,inactive,inactive,inactive,–,4.07 µM (active),inactive,inactive,inactive,inactive,inactive,inactive,inactive,inactive,inactive,–,–,inactive,inactive
O=C1c2ccccc2-c2ccccc21,inactive,inactive,inactive,inactive,inactive,–,–,inactive,inactive,inactive,inactive,inactive,inactive,inactive,inactive,–,–,inactive,inactive,inactive
CC1(N)CCC(C(C)(C)N)CC1 (stereo unspecified),inactive,inactive,inactive,inactive,inactive,inactive,inactive,inactive,inactive,inactive,inactive,inactive,inactive,inactive,inactive,–,–,inactive,inactive,–
CCOC(=O)CC#N,inactive,inactive,inactive,inactive,–,inactive,inactive,inactive,inactive,inactive,inactive,–,inactive,inactive,inactive,inactive,–,inactive,inactive,inactive
CC(C)CCCCCCOC(=O)C1CCCCC1C(=O)OCCCCCCC(C)C (stereo unspecified),inactive,inactive,inactive,inactive,–,inactive,inactive,inactive,inactive,inactive,inactive,inactive,inactive,inactive,inactive,inactive,–,inactive,inactive,inactive
Cc1ncc([N+](=O)[O-])n1CC(O)CCl (stereo unspecified),inactive,inactive,inactive,inactive,inactive,inactive,–,inactive,–,inactive,inactive,inactive,inactive,inactive,inactive,–,inactive,inactive,inactive,–
COC(/C=C(\C)CCC=C(C)C)OC,inactive,inactive,inactive,inactive,inactive,–,inactive,inactive,–,inactive,–,inactive,inactive,inactive,inactive,inactive,–,inactive,inactive,–
Cc1ccc(S(=O)(=O)NC(=O)NC2CCCCCCC2)cc1,inactive,inactive,inactive,inactive,–,inactive,–,inactive,inactive,inactive,inactive,inactive,inactive,inactive,inactive,–,inactive,inactive,inactive,inactive
O=C(COCCOCCOCC(=O)Nc1c(I)cc(I)c(C(=O)O)c1I)Nc1c(I)cc(I)c(C(=O)O)c1I,inactive,inactive,inactive,inactive,–,inactive,inactive,inactive,inactive,inactive,inactive,inactive,inactive,inactive,inactive,inactive,inactive,inactive,inactive,inactive
